From the supplement of paper PMC11732987, “Enantioselective OTUD7B fragment discovery through chemoproteomics screening and high-throughput optimisation” (Communications Chemistry, 2025)

Experiments:
Test in all cases: log2 ratio of Biotin-Ahx-Ub-VS probe labelling (fragment/DMSO); higher = less target engagement (more negative = stronger competition), active = hit call of the paper (q ≤ 0.05, log2 ratio ≤ -1)
Details in all cases: compound concentration: 200 uM; treatment time: 3 h
USP34 = USP34 (UniProt Q70CQ2)
USP34, sequence (Q70CQ2 whole entry, the tested form may be a part): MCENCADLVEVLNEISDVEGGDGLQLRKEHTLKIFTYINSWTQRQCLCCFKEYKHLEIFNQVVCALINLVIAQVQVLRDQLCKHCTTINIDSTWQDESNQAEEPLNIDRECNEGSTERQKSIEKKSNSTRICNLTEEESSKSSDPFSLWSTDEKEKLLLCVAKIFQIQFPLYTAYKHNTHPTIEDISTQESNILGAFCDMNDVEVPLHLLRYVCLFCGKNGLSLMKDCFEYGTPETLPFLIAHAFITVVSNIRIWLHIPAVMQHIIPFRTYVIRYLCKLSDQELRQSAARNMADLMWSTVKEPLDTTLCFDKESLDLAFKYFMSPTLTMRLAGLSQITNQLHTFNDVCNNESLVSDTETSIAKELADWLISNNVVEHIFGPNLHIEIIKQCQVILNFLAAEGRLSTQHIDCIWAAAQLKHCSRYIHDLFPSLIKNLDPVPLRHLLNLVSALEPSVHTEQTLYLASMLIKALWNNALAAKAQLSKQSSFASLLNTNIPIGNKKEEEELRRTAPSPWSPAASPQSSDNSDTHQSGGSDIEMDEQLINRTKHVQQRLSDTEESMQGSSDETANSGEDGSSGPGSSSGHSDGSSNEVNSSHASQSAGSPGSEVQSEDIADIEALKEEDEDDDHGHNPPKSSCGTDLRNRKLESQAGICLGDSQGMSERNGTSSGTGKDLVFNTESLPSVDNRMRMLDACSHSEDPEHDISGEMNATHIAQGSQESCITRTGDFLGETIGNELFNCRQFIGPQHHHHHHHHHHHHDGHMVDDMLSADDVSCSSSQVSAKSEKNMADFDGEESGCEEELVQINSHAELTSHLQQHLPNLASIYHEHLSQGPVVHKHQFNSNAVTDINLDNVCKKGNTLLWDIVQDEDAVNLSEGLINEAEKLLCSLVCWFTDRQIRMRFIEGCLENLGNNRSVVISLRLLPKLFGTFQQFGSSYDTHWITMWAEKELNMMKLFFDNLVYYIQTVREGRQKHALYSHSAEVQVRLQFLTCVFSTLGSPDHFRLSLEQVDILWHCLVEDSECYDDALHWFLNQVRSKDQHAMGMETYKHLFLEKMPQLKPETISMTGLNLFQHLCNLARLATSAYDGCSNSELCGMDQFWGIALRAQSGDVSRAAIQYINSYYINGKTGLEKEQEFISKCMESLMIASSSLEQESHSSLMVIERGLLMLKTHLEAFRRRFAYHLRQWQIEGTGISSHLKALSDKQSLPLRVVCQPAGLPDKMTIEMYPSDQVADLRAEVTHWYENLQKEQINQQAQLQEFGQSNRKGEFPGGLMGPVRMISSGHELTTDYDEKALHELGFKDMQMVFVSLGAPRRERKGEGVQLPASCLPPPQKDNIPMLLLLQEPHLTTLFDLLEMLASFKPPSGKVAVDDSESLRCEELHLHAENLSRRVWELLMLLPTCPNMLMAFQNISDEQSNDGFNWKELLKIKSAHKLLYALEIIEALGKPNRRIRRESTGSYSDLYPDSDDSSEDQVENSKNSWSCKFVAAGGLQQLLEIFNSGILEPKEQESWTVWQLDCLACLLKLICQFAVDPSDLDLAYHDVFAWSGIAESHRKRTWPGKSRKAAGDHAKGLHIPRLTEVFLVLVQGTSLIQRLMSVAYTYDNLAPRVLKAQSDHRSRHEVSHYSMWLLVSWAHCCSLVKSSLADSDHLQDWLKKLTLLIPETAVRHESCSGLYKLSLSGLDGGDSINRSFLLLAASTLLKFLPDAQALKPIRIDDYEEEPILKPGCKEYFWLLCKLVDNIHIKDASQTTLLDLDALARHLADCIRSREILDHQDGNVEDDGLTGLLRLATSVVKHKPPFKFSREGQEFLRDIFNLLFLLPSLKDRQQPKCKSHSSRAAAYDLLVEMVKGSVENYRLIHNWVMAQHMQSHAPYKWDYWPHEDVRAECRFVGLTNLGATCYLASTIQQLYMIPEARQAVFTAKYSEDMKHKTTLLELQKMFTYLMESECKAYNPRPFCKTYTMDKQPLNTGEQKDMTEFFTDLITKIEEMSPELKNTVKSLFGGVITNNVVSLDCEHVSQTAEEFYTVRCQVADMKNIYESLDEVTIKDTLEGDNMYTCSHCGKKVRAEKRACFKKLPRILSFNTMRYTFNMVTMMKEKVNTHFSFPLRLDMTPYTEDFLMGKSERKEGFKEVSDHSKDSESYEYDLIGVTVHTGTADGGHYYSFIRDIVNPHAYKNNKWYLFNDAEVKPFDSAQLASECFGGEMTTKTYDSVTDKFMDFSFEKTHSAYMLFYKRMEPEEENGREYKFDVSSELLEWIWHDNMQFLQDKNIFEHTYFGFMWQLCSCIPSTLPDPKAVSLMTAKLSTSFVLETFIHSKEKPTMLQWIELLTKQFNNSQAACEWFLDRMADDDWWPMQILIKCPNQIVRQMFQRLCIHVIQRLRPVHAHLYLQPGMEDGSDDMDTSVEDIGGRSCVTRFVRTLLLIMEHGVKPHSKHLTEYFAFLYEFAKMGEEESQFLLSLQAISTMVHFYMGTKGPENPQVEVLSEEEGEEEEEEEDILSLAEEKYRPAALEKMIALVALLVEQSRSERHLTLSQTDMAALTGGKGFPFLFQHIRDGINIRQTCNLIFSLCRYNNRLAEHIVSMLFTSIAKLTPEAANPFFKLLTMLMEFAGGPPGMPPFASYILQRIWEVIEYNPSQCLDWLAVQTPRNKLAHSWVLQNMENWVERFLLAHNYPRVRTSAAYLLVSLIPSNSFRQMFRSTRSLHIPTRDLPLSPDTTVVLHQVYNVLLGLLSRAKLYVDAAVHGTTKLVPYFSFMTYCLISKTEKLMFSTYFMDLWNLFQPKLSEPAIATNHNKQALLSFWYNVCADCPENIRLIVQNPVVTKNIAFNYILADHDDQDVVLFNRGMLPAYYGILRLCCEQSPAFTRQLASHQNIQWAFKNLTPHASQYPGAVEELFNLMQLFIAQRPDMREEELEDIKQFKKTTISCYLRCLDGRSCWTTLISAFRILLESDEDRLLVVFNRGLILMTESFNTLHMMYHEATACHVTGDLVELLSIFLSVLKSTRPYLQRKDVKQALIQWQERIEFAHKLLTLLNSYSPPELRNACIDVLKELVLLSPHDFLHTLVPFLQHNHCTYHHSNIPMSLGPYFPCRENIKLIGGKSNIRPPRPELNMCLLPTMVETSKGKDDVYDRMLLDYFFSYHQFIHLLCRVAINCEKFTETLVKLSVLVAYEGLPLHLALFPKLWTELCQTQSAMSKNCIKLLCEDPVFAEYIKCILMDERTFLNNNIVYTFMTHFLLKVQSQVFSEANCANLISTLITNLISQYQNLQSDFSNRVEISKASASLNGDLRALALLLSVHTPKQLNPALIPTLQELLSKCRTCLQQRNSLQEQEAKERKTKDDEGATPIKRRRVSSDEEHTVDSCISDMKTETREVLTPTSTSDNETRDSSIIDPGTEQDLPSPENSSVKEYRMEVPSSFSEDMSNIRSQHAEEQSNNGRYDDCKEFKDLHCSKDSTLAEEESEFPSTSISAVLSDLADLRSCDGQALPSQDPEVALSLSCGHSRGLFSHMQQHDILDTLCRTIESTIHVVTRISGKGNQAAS
Method in brief: (§1)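 Average log2 ratios of fragment over vehicle were obtained by unpaired t-test from global-median-normalised Spectronaut label-free quantities. Proteins with ≥2 unique peptides were included. HEK293T lysate (495 µg per sample) was treated in triplicate with fragment at 200 µM or vehicle for 3 h, then with Biotin-Ahx-Ub-VS at 0.5 µM final for 1 h, and labelled DUBs were NeutrAvidin-enriched and run by diaPASEF LC-MS/MS.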

USP36 = target: T1, USP36 (UniProt Q9P275)
T1 sequence (whole entry): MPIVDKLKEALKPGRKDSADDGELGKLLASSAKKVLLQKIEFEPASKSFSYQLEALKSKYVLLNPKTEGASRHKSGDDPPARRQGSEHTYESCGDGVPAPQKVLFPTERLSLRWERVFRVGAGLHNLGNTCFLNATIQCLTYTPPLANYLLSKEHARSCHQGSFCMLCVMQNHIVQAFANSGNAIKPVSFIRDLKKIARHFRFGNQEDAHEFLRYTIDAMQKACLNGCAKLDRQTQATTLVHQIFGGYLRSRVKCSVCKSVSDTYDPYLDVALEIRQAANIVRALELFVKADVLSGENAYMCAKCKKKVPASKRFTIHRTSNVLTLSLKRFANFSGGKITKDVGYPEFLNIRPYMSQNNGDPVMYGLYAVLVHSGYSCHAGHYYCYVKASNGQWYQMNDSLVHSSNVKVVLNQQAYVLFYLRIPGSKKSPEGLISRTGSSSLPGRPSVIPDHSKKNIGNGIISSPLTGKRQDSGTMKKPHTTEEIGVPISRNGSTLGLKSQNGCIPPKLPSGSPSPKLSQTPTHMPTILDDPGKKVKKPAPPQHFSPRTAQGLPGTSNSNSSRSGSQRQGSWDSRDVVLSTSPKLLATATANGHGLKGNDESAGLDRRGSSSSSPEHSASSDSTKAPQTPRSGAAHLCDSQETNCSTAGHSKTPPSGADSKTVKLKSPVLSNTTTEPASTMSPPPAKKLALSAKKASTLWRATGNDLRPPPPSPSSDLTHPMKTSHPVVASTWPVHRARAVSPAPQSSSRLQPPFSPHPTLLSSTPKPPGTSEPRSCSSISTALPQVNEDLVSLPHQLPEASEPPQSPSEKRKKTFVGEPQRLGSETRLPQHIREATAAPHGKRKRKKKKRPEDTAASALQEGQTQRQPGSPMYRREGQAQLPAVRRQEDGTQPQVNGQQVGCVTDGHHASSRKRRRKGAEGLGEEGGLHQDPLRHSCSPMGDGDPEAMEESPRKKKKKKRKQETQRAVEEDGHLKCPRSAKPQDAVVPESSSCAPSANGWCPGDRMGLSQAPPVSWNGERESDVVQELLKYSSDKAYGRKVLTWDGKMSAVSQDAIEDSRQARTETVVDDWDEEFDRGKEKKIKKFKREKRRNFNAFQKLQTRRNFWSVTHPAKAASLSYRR
Method in brief: as §1

USP38 = target: T2, USP38 (UniProt Q8NB14)
T2 sequence (whole entry): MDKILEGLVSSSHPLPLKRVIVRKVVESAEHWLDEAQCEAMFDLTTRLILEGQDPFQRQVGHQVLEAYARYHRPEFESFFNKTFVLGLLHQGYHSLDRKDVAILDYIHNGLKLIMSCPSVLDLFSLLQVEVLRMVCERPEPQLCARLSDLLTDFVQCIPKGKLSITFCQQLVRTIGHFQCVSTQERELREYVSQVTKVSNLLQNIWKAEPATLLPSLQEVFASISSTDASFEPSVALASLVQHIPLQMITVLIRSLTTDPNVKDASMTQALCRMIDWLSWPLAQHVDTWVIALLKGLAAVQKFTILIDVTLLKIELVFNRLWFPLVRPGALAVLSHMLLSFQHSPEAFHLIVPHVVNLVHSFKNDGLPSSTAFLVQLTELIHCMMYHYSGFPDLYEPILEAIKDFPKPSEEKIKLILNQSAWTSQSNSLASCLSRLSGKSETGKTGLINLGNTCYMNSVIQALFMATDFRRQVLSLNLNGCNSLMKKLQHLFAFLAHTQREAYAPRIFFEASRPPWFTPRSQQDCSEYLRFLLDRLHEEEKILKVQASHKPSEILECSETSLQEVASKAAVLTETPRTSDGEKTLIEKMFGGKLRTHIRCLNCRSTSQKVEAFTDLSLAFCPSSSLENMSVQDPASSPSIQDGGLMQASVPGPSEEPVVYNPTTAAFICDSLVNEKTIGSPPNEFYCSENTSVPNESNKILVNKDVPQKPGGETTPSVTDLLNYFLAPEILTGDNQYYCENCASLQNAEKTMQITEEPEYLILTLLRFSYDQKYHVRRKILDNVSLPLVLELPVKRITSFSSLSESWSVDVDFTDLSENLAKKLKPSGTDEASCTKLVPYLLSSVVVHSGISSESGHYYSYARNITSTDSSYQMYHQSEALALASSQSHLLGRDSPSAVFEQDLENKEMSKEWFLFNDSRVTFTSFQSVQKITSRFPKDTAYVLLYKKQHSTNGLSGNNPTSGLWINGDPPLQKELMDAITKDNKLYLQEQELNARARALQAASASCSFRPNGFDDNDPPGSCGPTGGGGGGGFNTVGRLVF
Method in brief: as §1

USP39 = target: T3, USP39 (UniProt Q53GS9)
T3 sequence (whole entry): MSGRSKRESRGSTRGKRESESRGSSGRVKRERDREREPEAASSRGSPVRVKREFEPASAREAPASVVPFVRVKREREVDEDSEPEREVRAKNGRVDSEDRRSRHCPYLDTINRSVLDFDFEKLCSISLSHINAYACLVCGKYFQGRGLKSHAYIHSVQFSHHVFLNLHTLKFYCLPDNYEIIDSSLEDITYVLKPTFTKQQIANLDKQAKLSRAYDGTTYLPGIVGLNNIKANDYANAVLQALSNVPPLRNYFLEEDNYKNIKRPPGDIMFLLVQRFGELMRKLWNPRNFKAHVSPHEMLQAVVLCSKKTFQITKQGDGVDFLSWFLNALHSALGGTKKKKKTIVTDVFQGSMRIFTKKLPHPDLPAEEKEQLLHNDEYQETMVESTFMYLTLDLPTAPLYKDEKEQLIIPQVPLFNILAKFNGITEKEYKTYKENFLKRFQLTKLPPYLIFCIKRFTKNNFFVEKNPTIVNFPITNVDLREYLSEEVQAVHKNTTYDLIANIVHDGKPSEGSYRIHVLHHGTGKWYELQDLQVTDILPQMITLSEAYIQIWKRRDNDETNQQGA
Method in brief: as §1

USP4 = target: T4, USP4 (UniProt Q13107)
T4 sequence (whole entry): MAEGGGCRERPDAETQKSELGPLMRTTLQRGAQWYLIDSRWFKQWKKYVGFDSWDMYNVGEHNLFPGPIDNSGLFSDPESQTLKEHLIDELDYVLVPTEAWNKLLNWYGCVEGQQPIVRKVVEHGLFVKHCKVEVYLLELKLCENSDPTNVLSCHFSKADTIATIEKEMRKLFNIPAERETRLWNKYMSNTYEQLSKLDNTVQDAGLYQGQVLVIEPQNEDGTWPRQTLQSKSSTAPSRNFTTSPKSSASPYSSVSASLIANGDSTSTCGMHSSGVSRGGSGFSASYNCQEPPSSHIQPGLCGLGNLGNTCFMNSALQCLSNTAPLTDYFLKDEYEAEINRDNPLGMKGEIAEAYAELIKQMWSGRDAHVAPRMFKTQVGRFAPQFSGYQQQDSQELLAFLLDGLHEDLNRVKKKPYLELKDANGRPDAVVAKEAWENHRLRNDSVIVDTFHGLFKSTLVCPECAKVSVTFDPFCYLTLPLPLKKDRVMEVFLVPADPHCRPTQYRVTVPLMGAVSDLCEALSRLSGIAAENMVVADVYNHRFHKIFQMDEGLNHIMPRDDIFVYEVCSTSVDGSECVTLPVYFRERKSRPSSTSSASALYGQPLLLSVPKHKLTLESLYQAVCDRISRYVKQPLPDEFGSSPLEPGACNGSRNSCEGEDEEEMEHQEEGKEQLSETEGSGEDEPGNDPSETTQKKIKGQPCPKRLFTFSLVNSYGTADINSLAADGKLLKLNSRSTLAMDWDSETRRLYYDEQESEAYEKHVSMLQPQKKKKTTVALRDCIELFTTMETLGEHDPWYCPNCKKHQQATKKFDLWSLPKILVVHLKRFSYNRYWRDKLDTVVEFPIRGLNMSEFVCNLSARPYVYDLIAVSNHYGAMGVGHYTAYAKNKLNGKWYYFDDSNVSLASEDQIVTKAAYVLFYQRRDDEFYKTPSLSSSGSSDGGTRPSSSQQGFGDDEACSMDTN
Method in brief: as §1

Measured: log2 ratio of Biotin-Ahx-Ub-VS probe labelling

Cc1cc(CC(C)NC(=O)CCl)n[nH]1 (stereo not given)
inactive: USP34 -0.00217 | USP36 -0.0115 | USP38 -0.279 | USP39 -0.196 | USP4 -0.0597
